# Shiga toxin inh – blocks Shiga toxin action in Vero cells | Vero cells, Shiga toxin protein synthesis inhibition reporter | hit rate 9.2% among 290,000 | inhibition, % at 38.7 µM; in the data active means inhibition mostly above about 28%, no sharp cut-off; inactive means mostly below about 43%; further: 0% is about no effect
# NS1 function inh – blocks influenza NS1 protein function. Potency, µM (doses to about 46.1 µM), for the others: at the top dose activity, positive = more growth. AID 2326. hit rate 0.4% among 270,000; calls by dose curve; further: potency means the concentration at half of the fitted maximal effect; actives are rising curves; nearly all actives have a fitted effect of over 50% in size
#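 Recovery from NS1-induced slow growth read by OD600 in budding yeast switched to galactose assay medium (pH 6.0, -URA) at 1:100 dilution. Compound 23 nl per well; the matching strain lacking NS1 serves as control.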
# LmPK inhibitor – LmPK (Leishmania mexicana) enzyme inhibition; Q27686; purified LmPK, Kinase-Glo ATP luminescence, 1 h; Potency, µM (highest dose often 57.5 µM), for inactives: at the highest dose activity change, negative = inhibition, usual class: inhibitors; hit rate 0.37% among 290,000; AID 1721; further: potency means the concentration at half of the fitted maximal effect; on the % scale 0 is the no-effect control and ±100 the full control effect
# Target sequence (Q27686 whole entry, looked up): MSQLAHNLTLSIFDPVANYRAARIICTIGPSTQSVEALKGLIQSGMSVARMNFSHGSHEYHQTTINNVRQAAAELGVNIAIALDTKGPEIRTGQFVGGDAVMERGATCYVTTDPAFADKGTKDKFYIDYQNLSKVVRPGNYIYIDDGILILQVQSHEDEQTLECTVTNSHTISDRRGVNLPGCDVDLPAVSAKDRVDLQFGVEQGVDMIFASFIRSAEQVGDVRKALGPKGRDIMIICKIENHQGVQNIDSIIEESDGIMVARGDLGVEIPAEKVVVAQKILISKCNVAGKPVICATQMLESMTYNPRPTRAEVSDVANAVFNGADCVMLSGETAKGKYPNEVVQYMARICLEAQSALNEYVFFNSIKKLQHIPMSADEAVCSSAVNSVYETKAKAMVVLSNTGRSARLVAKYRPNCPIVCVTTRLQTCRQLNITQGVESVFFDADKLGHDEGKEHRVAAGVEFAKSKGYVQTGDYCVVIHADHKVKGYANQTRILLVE
#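 In 50 mM imidazole pH 7.2 with 7 mM MgCl2, LmPK (0.1 nM) turned over PEP (0.5 mM) and ADP (0.1 mM) for 1 h at room temperature. Luciferase read-out of ATP.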
# Tb PYK inh – inhibitors of Trypanosoma brucei pyruvate kinase; Q57TT1; TbPYK enzyme, Kinase-Glo Plus ATP luminescence, 45 min; Potency, µM (top dose mostly 76.8 µM), without a hit: at the highest dose activity, negative = inhibition, most hits filed as inhibitors; hit rate 0.12% among 410,000; AID 624173; further: potency means the concentration at half of the fitted maximal effect; on the % scale 0 is the no-effect control and ±100 the full control effect; nearly all actives have a fitted effect of over 50% in size
#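 T. brucei PYK with substrate was exposed to pin-transferred compounds across a concentration series, then started with 130 uM ADP (final). After 45 min at room temperature, Kinase-Glo Plus luminescence was read, normalized and curve-fitted.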
# CHX counter – affects cycloheximide protein synthesis inhibition readout, counter-screen | AID 2314 | max response, % | hit rate 12% among 300,000 | cell reporter, cycloheximide protein synthesis inhibition counterscreen; in the data active means max response mostly above about 13%, no sharp cut-off; inactive means mostly below about 14%; further: read at 38.3 µM for the half of the compounds with a filed dose; 0% is about no effect
# SARS PLpro yeast – SARS-CoV PLP inhibition in yeast; AID 485353; S. cerevisiae expressing SARS-CoV PLpro, growth rescue; Potency, µM (highest dose often 32.9 µM), inactives show at the highest dose activity, positive = growth rescue, usual class: activators; hit rate 0.19% among 330,000; calls by dose curve; further: potency means the concentration at half of the fitted maximal effect; 0% is about no effect; nearly all actives have a fitted effect of over 55% in size
# Numbers without * were called inactive; ? = inconclusive; nt = no result given; + = active, no number; [ ] = another dose, or the depositor's remark. This excerpt belongs to a sample that is enriched for hits. Unless noted, the call rests on the fitted dose curve; in most records, active means well fitted curve in the direction sought with a large enough effect; inconclusive means small, poorly fitted or top-dose-only effect, or another doubt; inactive means no such curve, though single readings can be large; an effect the other way counts as inactive or inconclusive.
SMILES,Shiga toxin inh,NS1 function inh,LmPK inhibitor,Tb PYK inh,CHX counter,SARS PLpro yeast
O=C(NNC(=O)c1ccc(Cl)cc1Cl)c1cnccn1,28,4%,3%,6%,12,2%
COc1ccc(COc2cc(-c3cccc(OC)c3)nc3ccc(NC(C)=O)cc23)cc1,36,2%,5%,4%,-4,1%
COc1cccc(OCc2cc(C(=O)NCc3ccccn3)no2)c1,70*,2%,4%,4%,62*,-1%
CCCCN(C)S(=O)(=O)c1ccc(C(=O)Nc2ccc(-c3nc4ccc(C)cc4s3)cc2)cc1,nt,nt,nt,-1%,nt,nt
CC(C)(C)NC(=S)N/N=C\c1ccc(-c2ccc([N+](=O)[O-])cc2)o1,73*,6%,0%,1%,37*,-1%
COc1ccc(-c2c(C)c3ccc(O)cc3oc2=O)cc1,50*,-15%,-9%,-4%,53*,-3%
COc1cc2c(cc1OC)C(CCN)=NCC2,nt,2%,nt,nt,nt,nt
CCOC(=O)C1(CCc2ccccc2)CCN(C(=O)c2occc2C)CC1,21,-4%,4%,-8%,9,0%
Cc1ccc(NC(=O)COC(=O)c2ccco2)cc1,54*,1%,-2%,0%,37*,-1%
Cc1ccnc(NC(=S)NC(=O)c2cncc(Br)c2)c1,6,12%,-1%,-5%,25*,-7%
CC(C)/C=N/NC(=O)c1ccc(Cl)cc1,38,-4%,0%,-23%,24*,-10%
C/C(=N\O)C(=O)NCc1ccccn1,-5,1%,-6%,-7%,-2,-2%
Cc1[nH]c2ccccc2c1/C=N/NC(=O)c1cc(-c2ccccc2)n[nH]1,-5,-4%,1%,5%,8,-2%
COc1ccc(N2CCN(C(=O)c3ccc(NS(=O)(=O)c4cccc(F)c4)cc3)CC2)cc1,12,-34%,-5%,0%,11*,-1%
CC(=O)c1ccc(NC(=S)Nc2ccc(Br)c(Cl)c2)cc1,-4,nt,2%,-3%,-1,-2%
CCN(CC(=O)Nc1ccc2c(c1)OCCO2)C(=O)C(C)Oc1ccc(Cl)cc1 (centres undefined),nt,nt,nt,-8%,nt,2%
Cc1ccn2c(C=O)c(-c3ccc(F)cc3)c(C=O)c2c1,47,nt,4%,-4%,28*,-2%
CCOC1=C2[C@@H](CN(S(=O)(=O)c3ccc(C)cc3)[C@H]2c2ccccc2Cl)[C@H]2C(=O)N(C(C)(C)C)C(=O)[C@H]2C1,nt,nt,nt,2%,nt,nt
O=C(/C=C/c1ccccc1Cl)NNC(=O)c1cccs1,46,nt,-1%,0%,32*,0%
CC(C)Cn1c(Cc2ccccc2)n[nH]c1=S,13,?,11µM*,?,-2,-1%
Cc1ccc(-c2nc(N=Nc3ccc(O)cc3)n[nH]2)cc1,105*,-18%,-2%,7%,49*,-10%
CCC(C)N(C(=O)COC(=O)CNC(=O)c1sc2ccccc2c1Cl)C1CCS(=O)(=O)C1 (centres undefined),70,0%,0%,3%,46*,3%
O=C(Nc1ccc(Br)c(Cl)c1)c1ccco1,76*,-103%,-8%,-4%,41*,-35%
Cc1nc(-c2ccc(S(=O)(=O)N3CCCN(CCc4ccccc4)CC3)s2)cs1,9,-1%,-3%,-19%,-1,1%
NS(=O)(=O)c1ccc(-c2ccc(/C=N/Nc3ccc(C(=O)O)cc3)o2)cc1,18,9%,4%,-8%,41*,2%
SMILES,Shiga toxin inh,NS1 function inh,LmPK inhibitor,Tb PYK inh,CHX counter,SARS PLpro yeast
Cc1ccccc1C(=O)Nc1ccc(C(=O)N/N=C/c2ccc(F)cc2)cc1,-7,nt,8%,1%,4,3%
COc1ccc(C(CC(=O)Nc2ccc(Br)cn2)N2Cc3ccccc3C2=O)cc1 (centres undefined),nt,nt,nt,-3%,nt,nt
CC(=O)N1CCc2cc(S(=O)(=O)NC(CC(C)C)C(=O)Nc3ccc(C(C)C)cc3)ccc21 (centres undefined),nt,nt,nt,-2%,nt,nt
CCOc1ccc(NC(=O)CN2C(=O)C(C)SC(C)C2=O)cc1 (centres undefined),54,nt,7%[11.5 µM],2%,25*,-4%
COc1ccc(Nc2ncnc3onc(C)c23)c(OC)c1,nt,nt,nt,1%,nt,nt
O=C(Nc1ccccc1C(=O)O)c1ccc2ccccc2n1,124*,-36%,-21%,7%,30*,-17%
O=C(c1cc(-c2ccc(Cl)cc2)on1)N1CCCCCC1,109*,3%,0%,-3%,27*,-3%
CC(C)[C@H](NC(=O)c1ccccc1)C(=O)OCc1nnc(-c2ccccc2)o1,24,nt,-1%[11.5 µM],-7%,13,-2%
C=CCn1c(NCc2c[nH]c3ccccc23)nc2ccccc21,27*,-1%,2%,-4%,17*,14%
CC[C@H](C)[C@H](NC(=O)[C@H](N)Cc1ccc(O)cc1)C(=O)N[C@@H](CC(N)=O)C(=O)N[C@@H](CC(C)C)C(=O)N[C@H](C(=O)N[C@@H](C(=O)N[C@@H](CCCN=C(N)N)C(=O)N[C@@H](CCC(N)=O)C(=O)N[C@@H](CCCN=C(N)N)C(=O)N[C@H](Cc1ccc(O)cc1)C(N)=O)[C@@H](C)O)[C@@H](C)CC,-6,nt,nt,nt,-4,nt
CCc1ccc(CC(=S)N2CCOCC2)cc1,62*,nt,4%,-4%,26*,-3%
CCOc1ccc(C(=O)NC(=S)Nc2cccnc2)cc1,0,6%,-4%,-3%,30*,18%
Cc1ccc(-c2ccc(SCC(=O)Nc3nonc3C)nn2)cc1,42*,-16%,0%,-9%,27*,-6%
COc1ccccc1CN(C)C(=O)CSCC(=O)Nc1ccccc1F,nt,nt,nt,5%,nt,-1%
COc1ccc(NC(=O)c2cccc(Oc3ccccc3)c2)cn1,81*,-74%,10%,1%,33*,-5%
Cc1ccc(S(=O)(=O)N(C)CC(=O)O/N=C(\N)c2ccccn2)cc1,-13,-12%,-1%,-9%,-2,7%
O=c1[nH]c(=S)[nH]c(O)c1N=Nc1ccc(OC(F)F)cc1,37,nt,-1%,-7%,19,-5%
Fc1ccc(N2CCN(C3=Nc4cccc5cccc3c45)CC2)cc1,74*,nt,3%,-3%,24*,0%
O=C(Cn1ncc2c3ccccc3n(Cc3cccc(Cl)c3)c2c1=O)NCCC1=CCCCC1,nt,nt,nt,3%,nt,nt
CN(C)C(CNS(=O)(=O)c1cc([N+](=O)[O-])ccc1Cl)c1ccco1 (centres undefined),nt,nt,nt,-18%,nt,5%
O=C(CN1CCN(c2ccccc2F)CC1)N1CCc2ccccc21,16,-1%,-8%,2%,14*,-2%
COc1cccc(C(=O)NC(=S)Nc2cccnc2)c1,43*,11%,-12%,-10%,26*,-19%
COC(=O)c1cc(NC(=O)C2COc3ccccc3O2)cc(C(=O)OC)c1 (centres undefined),17,-1%,4%,-4%,-1,-6%
COc1cccc(/C=N/NC(=S)Nc2cccnc2)c1,49,2%,-3%,-3%,12,0%
Cc1cc(NC(=O)C2CC2)ncc1NC(=O)c1ccccn1,71*,-8%,-27%,6%,40*,-1%
CC1CN(C(=S)SCC(=O)c2ccc([N+](=O)[O-])cc2)CC(C)O1 (centres undefined),14,1%,-5%,-6%,-3,-4%

# Compound activity: PubChem, National Center for Advancing Translational Sciences (NCATS)
